# PubChem BioAssay AID798 (PCMD, 2007)
# Hit rate of the full screen: of about 220,000 compounds, about 300 (0.14%) were called active. The list comes from a sample in which actives are over-represented; it also holds similar structures and randomly drawn compounds. Unmarked numbers belong to inactive results.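 Rule for the calls: active = inhibition of at least 40%; inactive = inhibition below 40%.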 Where a SMILES comes first, the peptide text is derived from it. The star is where a group is joined. OPac = O=C(CO*)c1ccccc1; Bz = O=C(c1ccccc1)*
# Biological target: Coagulation factor XI (Homo sapiens) (UniProt P03951)
# Test: factor XIa enzyme inhibition, large library – biochemical, 1536-well, primary screen (AID 798);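 note: fluorescence of freed AMC excited at 355 nm; 0% = enzyme without compound and 100% = no enzyme blank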
# Details: purified FXIa, Boc-Glu-Ala-Arg-AMC fluorogenic substrate; at 5 µM; active compounds read high
# Sequence of Coagulation factor XI (Homo sapiens) (P03951 19-387 limits assumed): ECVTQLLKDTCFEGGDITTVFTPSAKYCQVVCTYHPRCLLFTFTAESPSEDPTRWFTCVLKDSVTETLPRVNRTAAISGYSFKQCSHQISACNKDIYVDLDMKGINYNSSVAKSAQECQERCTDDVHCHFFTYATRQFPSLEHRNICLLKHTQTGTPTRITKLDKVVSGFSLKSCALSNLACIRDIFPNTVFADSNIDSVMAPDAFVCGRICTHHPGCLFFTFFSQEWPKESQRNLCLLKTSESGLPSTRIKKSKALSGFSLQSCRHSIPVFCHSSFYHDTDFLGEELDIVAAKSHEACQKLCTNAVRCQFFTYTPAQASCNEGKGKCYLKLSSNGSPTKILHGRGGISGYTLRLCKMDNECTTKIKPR
# Sequence of Coagulation factor XI (Homo sapiens) (P03951 388-625 limits assumed): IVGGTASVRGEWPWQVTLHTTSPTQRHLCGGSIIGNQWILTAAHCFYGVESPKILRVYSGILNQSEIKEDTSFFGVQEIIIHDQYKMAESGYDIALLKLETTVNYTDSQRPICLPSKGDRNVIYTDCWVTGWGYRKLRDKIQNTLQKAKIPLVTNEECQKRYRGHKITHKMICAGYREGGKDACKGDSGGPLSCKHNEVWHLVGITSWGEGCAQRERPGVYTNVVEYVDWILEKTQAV
row,SMILES,inhibition
1,CCC(C)(C)NC(=O)CN(Cc1cccs1)C(=O)CNS(=O)(=O)c1ccc(F)cc1,-7.45%
2,CCOc1cc2c(Cl)ncnc2c(OCC)c1OCC,-5.65%
3,NC(=O)C1CCN(C(=O)COc2cccc3cccnc23)CC1,0.03%
4,Cc1ccc(Cl)c(OCC(=O)NN2CCN(C)CC2)c1,-0.31%
5,COc1cccc(/C=C/C(=O)Nc2ccc3c(c2)OCCO3)c1,-8.27%
6,C/C(=N/NC(=O)CC(=O)N/N=C(\C)c1ccc([N+](=O)[O-])cc1)c1ccc([N+](=O)[O-])cc1,0.21%
7,O=C(Nc1cccc(CCc2ccccn2)c1)c1ccc(Cl)cc1,14.3%
8,COCCN(C(=S)Nc1cccc(Cl)c1C)C(C)c1ccco1 (stereo unspecified),-2.82%
9,COC(=O)c1cc(C(=O)OCC(=O)Nc2cc(C)on2)cc([N+](=O)[O-])c1,-14.4%
10,Cc1cc(C(=O)OCC(=O)Nc2nnc(C(C)C)s2)c2ccccc2n1,-3.05%
11,CC(C)c1nc(SCC(=O)NC(=O)NC(C)(C)C)n[nH]1,1.78%
12,CCOC(=O)CNc1nc(Cl)nc(Nc2ccccc2)n1,-1.06%
13,O=C(CCN1CCN(C/C=C/c2ccccc2)CC1)Nc1cccc(F)c1,-3.15%
14,O=C(CNCCC1=CCCCC1)Nc1ccccc1N1CCCCCC1,-2.46%
15,COC(=O)c1sccc1-n1cccc1C(=O)C(=O)N1CCCCC1,0.21%
16,CC(C)(C)NC(=O)C(=O)NN=C1CCCCCCC1,-1.87%
17,O=C(Nc1ccc(F)c([N+](=O)[O-])c1)C1CC(=O)N(Cc2ccccc2)C1 (stereo unspecified),-2.12%
18,CCC(C)c1ccc(NC(=S)NCc2ccccn2)cc1 (stereo unspecified),-2.96%
19,CCc1ccc(S(=O)(=O)Nc2ccc(C)c(NS(C)(=O)=O)c2)cc1,1.46%
20,COc1ccc(/C=C/C(=O)c2ccc(OC)cc2O)cc1,2.98%
21,COc1ccccc1-n1c(C)nc2cc(C(=O)NCc3ccc4c(c3)OCO4)ccc21,1.71%
22,Cc1ccc(C(=O)Cn2cc([N+](=O)[O-])nc2C)cc1,2.54%
23,Cc1ccc(S(=O)(=O)N2CCN(CC(=O)N/N=C/c3cc([N+](=O)[O-])ccc3Cl)CC2)cc1,3.33%
24,O=C(CCl)Nc1ccc(Sc2ccc(NC(=O)CCl)cc2)cc1,-1.76%

row,SMILES,inhibition
1,O=C(NC(=O)c1cc(OCC(F)(F)F)ccc1OCC(F)(F)F)Nc1ccccc1,10.4%
2,COc1ccc(CNC(=O)COC(=O)/C=C/c2ccc(S(=O)(=O)N3CCOCC3)cc2)cc1,-3.11%
3,COC(=O)c1c(NC(=O)CCCC(=O)O)sc2c1CCCCC2,-0.58%
4,CN(CCc1ccccn1)C(=O)CCC1CCCN(Cc2ccccc2OC(F)F)C1 (stereo unspecified),-3.18%
5,O=C(O)c1ccccc1OCc1ccccc1Cl,1.64%
6,Cc1c(Cl)cccc1NC(=O)Nc1ccc(C(=O)N2CCCC2)cc1,18.9%
7,CCN=c1sc(C(=O)Nc2ccccc2)c(C)n1CC,-2.02%
8,S=c1nc2ccccc2c2nc(-c3cccnc3)[nH]n12,-1.46%
9,Cc1nc(N)sc1N=Nc1c(C)n(C)n(-c2ccccc2)c1=O,1.75%
10,COc1ccc(/C=N/n2c(C)cc(C)cc2=O)cc1,44.1% (active)
11,COCCn1c(N)c(N(Cc2ccccc2)C(=O)C2CCCCC2)c(=O)[nH]c1=O,-2.52%
12,Cc1ccccc1Cn1c2ccccc2c2cnn(CC(=O)NCc3ccco3)c(=O)c21,-0.28%
13,Cc1ccc(Sc2ccncc2S(N)(=O)=O)cc1,5.95%
14,COc1ccc(C(=O)NNC(=O)c2cc(C)[nH]n2)cc1,1.62%
15,O=C(COc1ccc(Cl)cc1[N+](=O)[O-])N1CCCCC1,-5.02%
16,O=C(NCc1cccnc1)Nc1cccc(NC(=O)NCc2cccnc2)c1F,-0.25%
17,O=C(COc1ccccc1[N+](=O)[O-])N/N=C/c1ccc[nH]1,2.13%
18,O=C(Cn1cc(C(F)(F)F)ccc1=O)N/N=C/c1ccc(Cl)cc1Cl,6.17%
19,O=C(NCc1ccc(F)cc1)C1CCC(CNc2c(N3CCOCC3)c(=O)c2=O)CC1 (stereo unspecified),1.9%
20,CCCCCC(=O)Nc1ccc(S(=O)(=O)Nc2ccc(Cl)nn2)cc1,-12.1%
21,CCOC(=O)C1CCN(C(=O)Nc2cccc(OC)c2)CC1,-1.56%
22,CCC1SC(CC)C(=O)N(CC(=O)NC2CCCCC2)C1=O (stereo unspecified),26%
23,Cc1cnc(NC(=O)Cn2cnc3c2c(=O)n(C)c(=O)n3C)s1,-1.78%
24,COC(=O)c1sccc1NN1C(=O)c2ccccc2C1=O,0.85%

row,SMILES,inhibition
1,COc1ccc(CN(C(=O)c2cccs2)c2nccs2)cc1OC,0.51%
2,Cc1cccc(NC(=O)c2cc(N3C(=O)CCC3=O)ccc2Cl)n1,45.3% (active)
3,CC(NC(=S)NNS(=O)(=O)c1ccc(C(C)(C)C)cc1)c1ccccc1 (stereo unspecified),-2.57%
4,Cc1ccc(C2CCN(C(=S)Nc3cccc(Cl)c3)C2)cc1 (stereo unspecified),-2.9%
5,O=C(N/N=C/c1cc2c(cc1Br)OCO2)C1COc2ccccc2O1 (stereo unspecified),-10.7%
6,CCOc1ccc(Br)cc1S(=O)(=O)N1CCC(C(=O)O)CC1,-8.82%
7,CCOc1ccc(/C=C2\SC(=S)N(NC(=O)c3ccncc3)C2=O)cc1OC,6.9%
8,O=S(=O)(Nc1ccc2cn[nH]c2c1)c1ccccc1,-7.54%
9,NC(=O)C1=C[C@@H](c2csc3ccccc23)C[C@@H](OCc2ccc(CO)cc2)O1,-0.4%
10,CNc1ccc([N+](=O)[O-])cc1C(=O)O,-2.33%
11,Cc1cccc(NC(=O)c2ccc3ccccc3n2)n1,0.23%
12,O=C1N/C(=C/c2cccn2-c2ccccc2)C(=O)N1c1cccc(Cl)c1,-9.57%
13,CCOC(=O)N1CCN(Cc2nc3ccc([N+](=O)[O-])cc3c(=O)n2-c2cccc(OC)c2)CC1,-1.56%
14,CCSC1=NCCN1C(=O)c1ccc(S(=O)(=O)N(CC)CC)cc1,-2.2%
15,Cc1noc(C)c1COC(=O)COc1ccc(-c2ccccc2)cc1,9.94%
16,CN(C)CC(C)(C)CNC(=O)c1cc(Br)cc(Br)c1O,-3.11%
17,Nc1c(C(=O)O)cnn1-c1ccccc1,15.5%
18,CCOC(=O)COc1cc(O)c2c(=O)cc(-c3ccccc3)oc2c1,45% (active)
19,Cc1c(Br)ccc(NC(=O)COc2ccccc2C(N)=O)c1C,3.29%
20,COc1cccc(-n2nc(C(=O)N3CCN(Cc4ccccc4)CC3)c3ccccc3c2=O)c1,-0.09%
21,CCOC(=O)c1ccc(NC(=O)Cn2cnc3cc(C)c(C)cc32)cc1,-1.09%
22,Cc1cccc(N2CCN(Cc3nc(C4CC4)no3)CC2)n1,-4.4%
23,N#C/C(=C/c1cccc([N+](=O)[O-])c1)c1nnc2n1CCCCC2,0.95%
24,Cc1ccc(C(=O)NNC(=O)OC(C)(C)C)c(Cl)c1,8.12%

row,SMILES,inhibition
1,COC(=O)c1ccc(S(=O)(=O)NCc2ccccc2)n1C,13.2%
2,O=C(NCC(=O)N(CC1CCCO1)C(C(=O)NC1CCCCC1)c1ccccc1)c1ccco1 (stereo unspecified),-1.28%
3,Cc1cccc(N(C(=O)Cc2cccs2)C(C(=O)NCc2ccco2)c2ccncc2)c1 (stereo unspecified),-1.59%
4,Cc1cccc2c1-c1sc(C(=O)NCCCN3CCc4ccccc4C3)cc1CO2,-4.99%
5,Cc1ccc(C(=O)Nc2ccc(C)c(S(=O)(=O)N(C)C)c2)s1,6.45%
6,COc1nc(NC2CCCCC2)nc(N2CCCCCC2)n1,5.12%
7,CCc1cccc(CC)c1NC(=S)Nc1ccc2cn[nH]c2c1,0.17%
8,Cc1cc(C)nc(-n2ncc3c2CC(c2ccc(C(C)C)cc2)CC3=O)n1 (stereo unspecified),4.85%
9,O=S(=O)(NC(=S)Nc1ccccc1)c1ccc(F)cc1,4.03%
10,O=C(CSc1nnnn1-c1ccc(O)cc1)N1N=C(c2ccc3ccccc3c2)CC1c1ccccc1 (stereo unspecified),8.65%
11,NC(=O)COC(=O)c1cc(S(=O)(=O)N2CCN(c3ccccc3)CC2)ccc1Cl,-1.04%
12,CCOC(=O)C1=C(C)N=C2c3ccccc3C(=O)C2C1c1ccc(Br)cc1 (stereo unspecified),5.54%
13,Cc1ccc(NCc2n[nH]c(=S)n2-c2ccccc2)cc1Cl,0.9%
14,CCOC(=O)CSC1=N/C(=C/c2ccc(-n3cncn3)cc2)C(=O)N1C(C)=O,3.79%
15,Cc1ccc(NN=C2C(=O)OC(C)(C)OC2=O)c(C)c1,-3.38%
16,Nc1[nH]c(=S)nc2nc(-c3ccccc3)c(-c3ccccc3)nc12,4.09%
17,CCOC(=O)CN(C)S(=O)(=O)c1ccc(-c2cc(C(=O)OC)sc2C(F)(F)F)cc1,32.6%
18,O=C1c2ccccc2C(=O)N1CCC(O)C[N+](=O)[O-] (stereo unspecified),1.96%
19,O=C(Nc1cccc(O)c1)c1ccc(C(=O)c2ccccc2)o1,4.5%
20,COC(=O)CCCC1=CC2=CC(=O)C(C)(OC(=O)c3cccs3)C(=O)C2=CN1CC1CC1 (stereo unspecified),0.2%
21,Cc1ccccc1CN1C[C@@H]2C[C@@H](c3ccc4nsnc4c3)N3CCC[C@@]23C1=O,2.82%
22,O=C(CNC(=O)c1ccccc1)NCC(=O)OCC(=O)c1ccccc1 (Bz-Gly-Gly-OPac),-1.35%
23,C/C(Cc1ccccc1)=N\NC(=O)CNC(=O)c1ccccc1Cl,56.6% (active)
24,Cc1c(C(=O)NC(=S)NCc2cccnc2)oc2ccccc12,-1.74%
